Where “and” joins values, the source holds several entries; their conditions need not be identical. Identical values can stand only once. Inconclusive results are not listed. Where a call stands in place of a potency, no number is given. Calls of active or inactive are those of the source. Calls come from the whole dose curve; as a rule, active = well fitted cell-killing curve with a large enough effect; inconclusive = small, poorly fitted or top-dose-only effect, or effect the other way; inactive = no such curve, though single readings can be large or run the other way.
Potency is the fitted concentration of half-maximal effect.

This experiment in a line: Viability qHTS for spleen associated tyrosine kinase inhibitor (SYKi) naive MV4-11 cells (AID 1963823). Note: nearly all actives have a fitted effect of over 40% in size. The following applies: MV4-11 AML viability, CellTiter-Glo luminescence, 72 h; series mostly up to 45 µM. In a few lines: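 Read-out: CellTiter-Glo luminescence. Exposure: 72 hr, 37 C, 5% CO2, 95% humidity. Cells: MV4-11 without SYK inhibitor history, 500/well, qHTS format.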
With `Cc1[nH]c(/C=C2\C(=O)Nc3ccc(S(=O)(=O)N(C)c4cccc(Cl)c4)cc32)c(C)c1C(=O)N1CCN(C)CC1`, the Potency was 1.3 µM (active) and 1.32 µM (active). Under `C[C@@H]1N=C(N)NC(N(C)C)=N1` stands “inactive”.

As for `O=S(=O)(O)c1cc(I)c(O)c2ncccc12`, the Potency is 15 nM (active). As for `C=CC(=O)N1CCC[C@@H](n2nc(-c3ccc(Oc4ccccc4)cc3)c3c(N)ncnc32)C1`, the figure is 1.64 µM (active) and 662 nM (active). As for `COc1cccc2c1C(=O)c1c(O)c3c(c(O)c1C2=O)C[C@@](O)(C(=O)CO)C[C@@H]3O[C@H]1C[C@H](N)[C@H](O[C@@H]2CCCCO2)[C@H](C)O1`, the figure is 750 nM (active); as for `COc1ccc2c(c1)[C@]1(C[C@H]1c1ccc3c(/C=C/c4ccc(CN5C[C@@H](C)O[C@@H](C)C5)cc4)n[nH]c3c1)C(=O)N2`, 105 nM (active); as for `CCN1C(=O)CNc2ncc(-c3ccc(-c4ncn[nH]4)nc3C)nc21`, 417 nM (active). Under `Nc1ncnc2c1ncn2[C@@H]1O[C@H](CO)C[C@H]1O` stands “inactive”; under `CO[C@@]1(NC(=O)C(C(=O)O)c2ccc(O)cc2)C(=O)N2C(C(=O)O)=C(CSc3nnnn3C)CO[C@@H]21` (stereo partly drawn), “inactive”; under `NS(=O)(=O)c1cc2c(cc1C(F)(F)F)NCNS2(=O)=O`, “inactive”. `CC1=C(C(=O)O)N2C(=O)[C@@H](NC(=O)[C@H](N)c3ccc(O)cc3)[C@H]2SC1`: the Potency entry is “inactive”.

With `Nc1ccc(C(=O)OCC(O)CO)cc1` (stereo not drawn), the Potency result is “inactive”. Under `NCCCC[C@H](N[C@@H](CCc1ccccc1)C(=O)O)C(=O)N1CCC[C@H]1C(=O)O` stands “inactive”.

(Values after PubChem BioAssay (NCATS).)
